Bioassay records as filed in PubChem.
BLM inh – Bloom syndrome helicase (human) inhibition; Potency, µM (doses to about 56.1 µM), inactives show at the top dose activity change, negative = inhibition, hits mostly inhibitors; 350,000 compounds, 0.2% hits; AID 2528; recombinant BLM DNA unwinding, fluorescence dequenching;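 further: potency means the concentration at half of the fitted maximal effect; plate controls were vehicle for no effect and no enzyme for full effect; nearly all actives have a fitted effect of over 35% in size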
PI5P4K alpha inh – PI5P4K alpha (human) kinase inhibition. P48426. PI5P4Kalpha enzyme, ADP-Glo luminescence, 60 min; stronger effect = lower value. max response, %. 330,000 compounds, 1.2% hits; active means max response of -50% or lower; inconclusive means between -30% and -50%; inactive means -30% or higher; further: value at the top dose of about 77 µM
Target sequence (P48426 whole entry, looked up): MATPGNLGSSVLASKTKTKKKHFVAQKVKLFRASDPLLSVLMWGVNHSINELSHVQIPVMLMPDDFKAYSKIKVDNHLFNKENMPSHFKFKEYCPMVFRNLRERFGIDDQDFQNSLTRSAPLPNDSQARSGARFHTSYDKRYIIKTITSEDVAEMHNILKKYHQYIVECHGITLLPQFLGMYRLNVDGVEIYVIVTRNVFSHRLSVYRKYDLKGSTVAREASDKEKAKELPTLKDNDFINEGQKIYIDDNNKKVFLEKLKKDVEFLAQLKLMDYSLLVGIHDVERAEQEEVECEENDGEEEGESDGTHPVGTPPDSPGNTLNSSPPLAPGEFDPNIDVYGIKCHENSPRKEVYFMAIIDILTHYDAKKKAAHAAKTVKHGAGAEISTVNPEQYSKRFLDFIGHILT
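Quantitative HTS of the MLSMR library against PI5P4Kalpha with substrate. ATP added last at 5 microM final; room temperature, 60 minutes. Remaining ATP depleted, ADP converted and read as luminescence.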
APE1 inh-1 – inhibitors of human APE1 endonuclease. Potency, µM (titrated, usually from 65.8 µM), inactives show at the highest dose activity change, negative = inhibition, actives largely listed as inhibitors. P27695. 350,000 compounds, 0.35% hits. recombinant APE1, TAMRA/BHQ-2 abasic DNA cleavage fluorescence. AID 2517;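 further: potency means the concentration at half of the fitted maximal effect; plate controls were vehicle for no effect and reference inhibitor for full effect; nearly all actives have a fitted effect of over 55% in size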
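APE1 at 0.75 nM preincubated 15 min at room temperature with compound. Reaction then started with 50 nM double-stranded THF-abasic substrate labelled with TAMRA/BHQ-2, and 525/598 nm fluorescence read kinetically. Activity taken as third-minus-first read difference, normalized to DMSO and NSC13755 controls.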
RECQ1 helicase – blocks DNA unwinding by human RECQ1. Potency, µM (doses to about 57.3 µM), inactives show at the highest dose activity, negative = inhibition, usual class: inhibitors. RECQ1 DNA unwinding, red fluorescence kinetic read. 240,000 compounds, 0.54% hits;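 further: potency means the concentration at half of the fitted maximal effect; plate controls were vehicle for no effect and no enzyme for full effect; nearly all actives have a fitted effect of over 30% in size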
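RECQ1T1 50 nM; forked duplex (20 bp + 30-nt ss tails) 200 nM, ATP 2 mM final; pH 8.0, 2 mM MgCl2, 2.5 ug/ml poly(dI-dC); 15 min compound preincubation; discontinuous kinetic read over 2 h at RT.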
WRN helicase inh – WRN helicase (human) inhibition; Q14191; Potency, µM (titrated, usually from 114 µM), for inactives: at the highest dose activity change, negative = inhibition, actives largely listed as inhibitors; 360,000 compounds, 0.46% hits; WRN helicase unwinding, fluorescent forked duplex, kinetic; further: potency means the concentration at half of the fitted maximal effect; nearly all actives have a fitted effect of over 55% in size
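Kinetic fluorescence helicase assay: unwinding of a quenched forked DNA duplex (100 nM final) with 2 mM ATP final raises red fluorescence (525/598 nm). Compounds sat 15 min at room temperature with 20 nM WRN beforehand.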
FEN1 inh – human FEN1 inhibition | P39748 | Recombinant FEN1 flap cleavage, fluorescence, 15 min | Potency, µM (highest dose often 114 µM), for the others: at the top dose activity change, negative = inhibition, usual class: inhibitors | 390,000 compounds, 0.35% hits | AID 588795; further: potency means the concentration at half of the fitted maximal effect; nearly all actives have a fitted effect of over 65% in size
Target sequence (P39748 whole entry, looked up): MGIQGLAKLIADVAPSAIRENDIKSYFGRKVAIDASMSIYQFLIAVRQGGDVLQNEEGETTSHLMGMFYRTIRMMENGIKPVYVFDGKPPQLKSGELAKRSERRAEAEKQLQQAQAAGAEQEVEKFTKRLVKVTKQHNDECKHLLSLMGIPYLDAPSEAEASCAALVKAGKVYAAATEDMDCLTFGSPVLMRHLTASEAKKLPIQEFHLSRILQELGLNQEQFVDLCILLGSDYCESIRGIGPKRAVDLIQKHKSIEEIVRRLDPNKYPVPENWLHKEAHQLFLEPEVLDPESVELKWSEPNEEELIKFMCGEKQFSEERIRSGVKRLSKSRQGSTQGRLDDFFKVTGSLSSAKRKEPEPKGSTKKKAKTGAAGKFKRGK
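Nuclease activity of 10 nM FEN1 was measured after 15 min of room-temperature exposure to titrated compounds, by adding 50 nM flap substrate and reading plates at 0 and 15 min.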
APE1 dye cs – counter-screen for APE1 inhibitors: DNA dye displacement; DNA fluorescent dye displacement counterscreen, fluorescence; 480 compounds, 7% hits; Potency, µM (series often up to 28.5 µM), without a hit: at the highest dose activity change, negative = inhibition, hits mostly inhibitors; shares compounds with APE1 inh-1;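 further: loss of thiazole orange fluorescence as the dye is displaced from duplex DNA; potency means the concentration at half of the fitted maximal effect; 0% = ThO with dsDNA and no compound and -100% = ThO without dsDNA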
Endo IV inh – blocks E. coli endonuclease IV DNA cleavage | shares compounds with APE1 inh-1 | E. coli Endo IV, fluorogenic AP-site DNA cleavage | Potency, µM (top dose mostly 27.1 µM), without a hit: top-dose activity change, negative = inhibition, usual class: inhibitors | 560 compounds, 4% hits | AID 2565;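 further: potency means the concentration at half of the fitted maximal effect; plate controls were uninhibited enzyme wells for no effect and no enzyme buffer wells for full effect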
APE1 inh-2 – confirmation of inhibitors of human APE1 endonuclease | shares compounds with APE1 inh-1 | purified APE1, fluorogenic abasic-site DNA cleavage | Potency, µM (series often up to 57.1 µM), without a hit: at the top dose activity change, negative = inhibition, actives largely listed as inhibitors | 750 compounds, 44% hits | AID 2572; further: potency means the concentration at half of the fitted maximal effect; nearly all actives have a fitted effect of over 30% in size
APE1 FP inh – displaces DNA from human APE1 in FP assay; AID 2573; Potency, µM (doses to about 28.5 µM), for the others: top-dose activity, negative = inhibition, hits mostly inhibitors; APE1 binding to TAMRA-labelled double-stranded DNA, fluorescence polarization displacement; shares compounds with APE1 inh-1; 480 compounds, 7% hits; further: potency means the concentration at half of the fitted maximal effect
* hit, by the source's call; i = inactive; ? = inconclusive; / = not tested or not shown; ! = not confirmed by another sample; [ ] = another dose, or the depositor's remark. A selection: hits, their analogues and other compounds. The true share with any hit is near 1.5%. Unless noted, the call rests on the fitted dose curve; in most records, active means well fitted curve in the direction sought with a large enough effect; inconclusive means small, poorly fitted or top-dose-only effect, or another doubt; inactive means no such curve, though single readings can be large; an effect the other way counts as inactive or inconclusive. Unless noted, on the % scale 0 is the no-effect control and ±100 the full control effect.

SMILES | BLM inh | PI5P4K alpha inh | APE1 inh-1 | RECQ1 helicase | WRN helicase inh | FEN1 inh | APE1 dye cs | Endo IV inh | APE1 inh-2 | APE1 FP inh
Cc1cc(Nc2sc(C(=O)c3ccc(F)cc3)c(N)c2C(=O)Nc2ccc(F)cc2)ccc1Cl | -6% | / | / | / | / | 8% | / | / | / | /
S=C(NCCCc1cnc[nH]1)NCCCN(Cc1ccc(Cl)cc1)c1cc(-c2ccccc2)ccn1 | / | / | / | / | / | -17% | / | / | / | /
OCC1OC([S-])[C@H](O)C(O)C1O.[Au+] (some centres not stated) | ? | / | / | -4% | / | / | / | 11%[57.1 µM] | 13µM* | /
O=C(O)C1C2C=CC(C2)C1C(=O)NCc1cccs1 (configuration not stated) | -3% | -2 | ? | i | -5% | -4% | / | / | ? | /
c1csc(CNc2ncnc3ccc(-c4ccc5c(c4)OCCO5)cc23)c1 | / | / | 15% | / | / | -21% | / | / | / | /
CCN1/C(=C/C=C/c2oc3ccc4ccccc4c3[n+]2CC)Oc2ccc3ccccc3c21 | -29% | -74* | 25µM* | i | ? | ? | 142% | 3.2µM* | 8.9µM* | i
Cc1cc(Cl)ccc1OCC(=O)N(Cc1ccco1)Cc1ccco1 | -8% | / | / | / | / | -19% | / | / | / | /
CCOC(=O)C1=C(C)N(CCCC(=O)O)C(=O)NC1c1ccc(Cl)cc1Cl (configuration not stated) | 1% | -98* | 35% | / | 0% | 19% | / | / | / | /
O=C(OCc1nnc(-c2ccccc2)o1)c1ccc([N+](=O)[O-])o1 | / | 2 | -42% | / | -10% | ? | / | / | / | /
Cc1c(C(=O)O)c(O)cc2c1C(=O)c1c(O)c([C@H]3O[C@H](CO)[C@@H](O)[C@H](O)[C@H]3O)c(O)c(O)c1C2=O | -11% | / | 10µM*! | 32µM*! | / | 50µM* | ? | -118%[57.1 µM] | 3.2µM* | ?
C=CCNC(=O)c1ccc([N+](=O)[O-])c(Cl)c1 | -14% | -1 | 23% | i | 1% | -1% | / | / | / | /
CCN(C(=O)c1cn(CC(C)C)c(=O)c2cc(OC)c(OC)cc12)c1cc(OC)ccc1OC | 0% | / | / | / | / | -6% | / | / | / | /
CC(=O)N[C@H]1C(O[C@@H]2O[C@H](C[C@@H](O)[C@H]3O[C@@H](N4CCC(=O)NC4=O)[C@H](O)[C@@H]3O)[C@H](O)[C@H](O)[C@H]2NC(=O)/C=C/CCCCCCCCCCC(C)C)OC(CO)[C@@H](O)[C@@H]1O (some centres not stated) | -9% | / | 7.9µM* | -9% | / | / | 103%[57.1 µM] | 11%[57.1 µM] | 2.5µM* | -57%[57.1 µM]
COc1ccccc1-c1nc(S(=O)(=O)c2ccccc2)c(N2CCC(C)CC2)o1 | -9% | / | / | / | / | 1% | / | / | / | /
CCOc1ccccc1NC(=O)Cn1nnc2sc3c(c2c1=O)CCC(C(C)(C)C)C3 (configuration not stated) | -5% | / | / | / | / | -7% | / | / | / | /
CC1=N/C(=C/c2ccco2)C(=O)O1 | 2% | -4 | 25µM* | ? | -10%[11.6 µM] | -21% | -6% | 9% | 35µM* | -19%
Cc1nc2c(oc3ccccc32)c(=O)o1 | -1% | / | 0% | 0% | -1% | 1% | / | / | / | /
CCCCN1CC(c2nc3ccccc3n2CCCCOc2cccc(C)c2C)CC1=O (configuration not stated) | 1% | / | / | / | / | -4% | / | / | / | /
CC(C)c1nc2ccc(C(=O)NCCCN3CCN(c4ccccc4F)CC3)cc2o1 | 1% | / | / | / | / | 10% | / | / | / | /
CN1c2ccccc2C(C)(C)C12C=Nc1c(ccc3ccccc13)O2 (configuration not stated) | -10% | 11 | -7% | i | ? | -17% | / | / | / | /
O=C(O)/C=C/c1ccc(O)c(O)c1 | -10% | ? | ? | -6% | 2% | -3% | -3%[57.1 µM] | 204%[57.1 µM] | ? | 5%[57.1 µM]
O=[N+]([O-])c1ccc(CSc2ncnc3c2ncn3C2OC(CO)C(O)C2O)cc1 (configuration not stated) | / | / | -4% | i | / | / | / | / | / | /
CC(=O)Nc1ccc(C(=O)Nc2nc(-c3cccnc3)cs2)cc1 | -4% | -26 | 5% | -11% | -4% | -4% | / | / | -22% | /
COc1ccc(C2=Nn3c(nnc3-c3ccccc3C(F)(F)F)SC2)cc1O[C@H]1CCOC1 | / | / | 22% | / | / | / | / | / | / | /
O=C1NC(=Nc2ccc(O)cc2)S/C1=C/c1ccco1 | -8% | ? | ? | -5% | -10% | -1% | / | / | / | /
SMILES | BLM inh | PI5P4K alpha inh | APE1 inh-1 | RECQ1 helicase | WRN helicase inh | FEN1 inh | APE1 dye cs | Endo IV inh | APE1 inh-2 | APE1 FP inh
O=C(CSc1ccsc1[N+](=O)[O-])Nc1cccc(F)c1 | -21% | -77* | ? | ? | ? | ? | ? | 18% | 14µM* | -20%
Cc1cccc(OCC(=O)NC(=S)NNC(=O)c2ccncc2)c1 | -1% | -73* | 18% | / | ? | -1% | / | / | / | /
Cc1c(C(=O)N(Cc2ccc(N(C)C)cc2)Cc2ccco2)oc2cc(Br)ccc12 | -6% | / | / | / | / | -2% | / | / | / | /
O=C1c2ccccc2C(=O)c2c([N+](=O)[O-])ccc(O)c21 | -9% | ? | 28µM* | 4% | ? | ? | ? | -4% | 14µM* | -19%
O=C1CCCC(O)=C1N=Nc1c(Cl)cc(Cl)cc1Cl | 3% | 1 | ? | 25µM* | -6% | -1% | / | / | / | /
O=C1c2ccc(O)c(O)c2C(=O)c2c(O)ccc(O)c21 | -27% | / | 3.2µM* | 32µM* | / | / | / | 14µM* | 4µM* | /
O=C(O)c1[nH]n(-c2ccc(S(=O)(=O)O)cc2)c(=O)c1N=Nc1ccc(S(=O)(=O)O)cc1 | / | / | / | / | / | -17% | / | / | / | /
CN1Cc2c(N3CCOCC3)nc(SCCC#N)c(C#N)c2CC1(C)C | 0% | -1 | 11% | 18% | -5% | 0% | / | / | / | /
Cc1ccc(C(=O)O)cc1-n1c(C)cc(C=O)c1C | -4% | -2 | ? | i | -28% | -15% | / | / | ? | /
Cn1c(=O)c(NCCc2ccccc2)c2c3c(cccc31)C(=O)c1ccccc1-2 | ? | 2 | 32µM* | 10µM* | 40µM* | 56µM* | i | ? | ? | 0.79µM*
c1ccc(CNc2ncnc3ccccc23)cc1 | 2% | 1 | -11% | i | 5% | 4% | / | / | / | /
N#C/C(=C/c1ccc(-c2ccc(S(N)(=O)=O)cc2)o1)c1nc2ccccc2s1 | -1% | -53* | -2% | ? | -5% | 12% | / | / | / | /
